Screening data (PubChem BioAssay)
In the library only some 2.8% were active in any assay of this set; here they are far more common.
GLP1R cytotox: cytotoxic in the GLP-1 receptor inverse agonist counter-screen; HEK293 cAMP-luciferase reporter cells, luminescence, 24 h; 0.13% of 410,000 active; Potency, µM (highest dose often 38.3 µM), inactives show at the top dose activity change, negative = inhibition, hits mostly inhibitors;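 further: loss of luciferase light is scored as toxicity; potency means the concentration at half of the fitted maximal effect; on the % scale 0 is the no-effect control and ±100 the full control effect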
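1536-well qHTS counterscreen of the MLSMR; 200 cells/uL, 12 h pre-incubation, 23 nL cpd, 24 h at 37 deg C 5% CO2, luciferase detection reagent, 12 min RT, luminescence. Inhibition = undesired.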
GLS inh: inhibitors of human glutaminase (GLS) | O94925 | GLS enzymatic activity, qHTS titration | Potency, µM (top dose mostly 45.5 µM), for the others: at the highest dose activity change, negative = inhibition, actives largely listed as inhibitors | 0.21% of 410,000 active | AID 624170; further: potency means the concentration at half of the fitted maximal effect; on the % scale 0 is the no-effect control and ±100 the full control effect
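Glutamate formation by hKGA was monitored fluorometrically using coupled glutamate oxidase, HRP and Amplex Red. Substrate was added as 1 mM L-glutamine solution; incubation was 30 min at RT after an initial read.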
KCNH2 WT inh: inhibitors of human wildtype KCNH2 potassium channel; Q12809; U2OS, BacMam KCNH2, thallium flux FluxOr; stronger effect = lower value; activity change, % at 1.84 µM; 0.37% of 340,000 active;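 active means maximum activity change below -70%; inconclusive means maximum activity change between -70% and -50%; inactive means maximum activity change above -50%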; further: on the % scale 0 is the no-effect control and ±100 the full control effect
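U2OS cells were transduced with wild-type KCNH2 virus (2.03 x 10^8 / mL) for 4 h at room temperature, then cultured overnight at 37 C. Thallium flux was read with FluxOr dye. Rate constants were normalized to DMSO controls.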
GLP-1R inv ag: GLP-1 receptor (human) inverse agonism. P43220. HEK293 GLP-1R CRE-luciferase, luminescence, 24 h; GLP-1R form is constitutively active. Potency, µM (doses to about 38.3 µM), for inactives: top-dose activity change, negative = inhibition, hits mostly inhibitors. 1.6% of 410,000 active. AID 624417; further: potency means the concentration at half of the fitted maximal effect; on the % scale 0 is the no-effect control and ±100 the full control effect; nearly all actives have a fitted effect of over 55% in size
Target sequence (P43220 whole entry, looked up): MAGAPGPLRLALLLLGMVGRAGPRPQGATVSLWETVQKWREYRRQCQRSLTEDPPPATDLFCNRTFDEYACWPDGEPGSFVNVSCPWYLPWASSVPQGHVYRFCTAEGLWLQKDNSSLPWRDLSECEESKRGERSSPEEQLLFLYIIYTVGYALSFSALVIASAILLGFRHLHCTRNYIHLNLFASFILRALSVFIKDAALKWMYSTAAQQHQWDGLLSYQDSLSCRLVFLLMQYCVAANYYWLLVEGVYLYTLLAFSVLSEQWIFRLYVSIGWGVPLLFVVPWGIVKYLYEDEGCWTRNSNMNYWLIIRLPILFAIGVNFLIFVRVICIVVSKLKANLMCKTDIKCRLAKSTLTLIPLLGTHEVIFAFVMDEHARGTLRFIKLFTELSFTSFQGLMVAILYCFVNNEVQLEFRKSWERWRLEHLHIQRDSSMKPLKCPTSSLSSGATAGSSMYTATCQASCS
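HEK293 cells stably co-expressing constitutively active GLP-1R and a cAMP-responsive luciferase reporter were seeded in DMEM with 10% Nu serum, given compounds after 12 h, and incubated 24 h at 37 deg C. Luminescence was then read.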
GLP1R ag: activates the human GLP-1 receptor. P43220. HEK293 GLP-1R CRE-luciferase, luminescence, 4-6 h; cells express a hypersensitive GLP-1R form. Potency, µM (titrated, usually from 45.6 µM), without a hit: at the top dose activation, actives largely listed as activators. 0.007% of 380,000 active. AID 624172; further: potency means the concentration at half of the fitted maximal effect; % of control where 0% means no effect
KCNH2 3.1 block: KCNH2 3.1 (human) potassium channel inhibition; activity change, % (tested at about 1.8 µM); 0.95% of 340,000 active; U2OS KCNH2 3.1, thallium flux FluxOr; stronger effect = lower value; AID 720553;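 active means maximum activity change below -70%; inconclusive means maximum activity change from -70% to -50%; inactive means maximum activity change above -50%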;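 further: thallium influx rate constant from kinetic fluorescence after stimulation buffer; on the % scale 0 is the no-effect control and ±100 the full control effect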
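Thallium flux read-out: FluxOr dye with Red40 quencher in HBSS/HEPES, 45 min at RT. Rate constants from kinetic reads were normalized to positive and negative DMSO controls. Cells: U2OS virally expressing the 3.1 isoform.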
* = called active by the depositor; ? = inconclusive; / = no result given. Unless noted, the call rests on the fitted dose curve; in most records, active means well fitted curve in the direction sought with a large enough effect; inconclusive means small, poorly fitted or top-dose-only effect, or another doubt; inactive means no such curve, though single readings can be large; an effect the other way counts as inactive or inconclusive.

SMILES	GLP1R cytotox	GLS inh	KCNH2 WT inh	GLP-1R inv ag	GLP1R ag	KCNH2 3.1 block
CCOC(=O)N1CCc2c(sc(NCc3ccc(OC)c(Br)c3)c2C(=O)Nc2cc(OC)ccc2OC)C1	0.7%	-5.1%	/	10.3%	/	/
O=C(CCN1CCN(c2ccccc2F)CC1)Nc1ccccc1F	9.7%	7.4%	-2.8	-1.3%	5.3%	13.7
NC(CSC1(c2ccc(F)cc2)c2ccccc2-c2ccccc21)C(=O)O (centres undefined)	-2.7%	-10.6%	17.1	?	0.3%	-9.1
O=C(CCCOc1ccccc1)Nc1cccc(S(=O)(=O)N2CCOCC2)c1	5.3%	-9.7%	4.1	-26.5%	0.0%	-0.3
CC(C)(C)c1nc2scc(-c3ccc(Cl)cc3)c2c(=O)o1	75.2%	1.4%	-7.3	0.4%	-5.2%	-81.7*
COc1cccc(Nc2nc(-c3cccs3)nc3ccccc23)c1	-5.5%	-1.4%	-6.1	11.2µM*	27.2%	/
Cc1cccc(Nc2nnc(SCC(=O)NC3CCCc4ccccc43)s2)c1C (centres undefined)	-19.0%	8.4%	17.2	8.91µM*	5.2%	6.3
CC(Oc1ccccc1)C(=O)Nc1ccc(S(=O)(=O)N2CCCC2)cc1 (centres undefined)	8.8%	-2.6%	-1.0	-7.1%	3.5%	-0.3
CCOC(=O)C1(CCOc2ccccc2)CCN(CC2CC2)CC1	10.1%	25.9%	12.7	-21.9%	-6.0%	-19.9
COc1ccc(NC(=O)CSCC(=O)N(C)Cc2ccc(Cl)c(Cl)c2)cc1	-4.8%	1.9%	3.1	10µM*	20.8%	20.7
O=c1c2ccccc2sn1-c1nccs1	17.8%	1.26µM*	4.6	8.1%	-1.5%	-11.4
CC(C)(C)c1ccccc1NC(=O)CN1C(=O)NC2(CCCCCC2)C1=O	21.3%	-1.0%	-169.9*	-15.3%	-24.5%	1.9
O=c1c2ccccc2sn1-c1ccccc1F	10µM*	7.94µM*	0.8	14.1µM*	-4.6%	-5.7
FC(F)(F)c1cccc(NC(=S)Nc2ccc(Cl)c(Cl)c2)c1	-28.9%	10.2%	-13.3	?	0.4%	19.5
Cc1cc(C)c(S(=O)(=O)N2CCN(C(=O)C3COc4ccccc4O3)CC2)c(C)c1 (centres undefined)	-2.2%	1.2%	-4.8	10µM*	8.2%	21.8
CCOc1cc(C(=O)N(CC)CC(=O)Nc2c(F)cccc2F)ccc1OCC(=O)N1CCCCC1	-6.1%	-3.0%	-5.9	-5.0%	2.9%	5.4
Cc1cccc(-c2ocnc2C(=O)Nc2ccccc2C(=O)N2CCCC2)c1	24.2%	-11.3%	12.4	-20.3%	0.1%	-21.4
COc1cc2c(cc1OC)-c1cc(Nc3ccccc3Br)nc(=O)n1CC2	-6.5%	-8.0%	5.9	131.2%	8.91µM*	-6.9
CCOCCCN(C)C1CCN(C(=O)c2oc3ccccc3c2NC(=O)Cc2ccc(F)cc2)CC1	-21.1%	8.3%	-107.5*	?	-2.5%	-82.9*
O=C(CCc1c[nH]c2ccccc12)OCC(=O)N1CCN(S(=O)(=O)c2ccccc2)CC1	5.1%	-3.0%	-101.0*	-7.3%	-13.9%	-17.3
C(=Nc1ccc(N2CCOCC2)cc1)c1c[nH]c2ccccc12	-11.4%	11.2µM*	-10.9	46.3%	4.1%	-0.7
CCOc1ccccc1CNC(=O)c1cnn(-c2ccc(C)cc2)c1-n1cccc1	5.5%	-9.5%	/	-6.8%	/	/
Cc1ccc(NC(=O)Cc2ccc(-c3ccccc3)cc2)nc1	-22.6%	0.4%	-1.8	10µM*	3.6%	-0.1
CC(=O)Nc1ccc(C2=NNC(=Nc3cccc(S(=O)(=O)N(C)C)c3)SC2)cc1	?	18.6%	/	?	-4.1%	-26.4
CCOC(=O)N1CCc2c(sc3c2c(=O)n(Cc2ccccc2)c(=O)n3Cc2cccc(Cl)c2)C1	-11.6%	-4.2%	/	6.2%	/	/
SMILES	GLP1R cytotox	GLS inh	KCNH2 WT inh	GLP-1R inv ag	GLP1R ag	KCNH2 3.1 block
CCOC(=O)c1nc2ccc(C)cc2c2c1C1CC(c3c(Cl)cccc31)N2C(=O)OCc1ccccc1 (centres undefined)	2.6%	-6.1%	-28.2	5.01µM*	11.9%	-9.8
O=C(CCc1ccccc1)NNC(=O)c1cc(Cl)ccc1O	-11.7%	10.1%	3.3	-29.1%	-0.5%	-17.0
Cc1ccc(C)c(S(=O)(=O)N2CCN(C(C(=O)Nc3ccc(F)cc3)c3ccccc3)CC2)c1 (centres undefined)	-1.5%	-0.5%	5.7	?	-1.3%	-85.7*
Cc1ccc(C)c(N(C(=O)CNC(=O)c2ccco2)C(C(=O)NCC2CCCO2)c2ccccc2)c1 (centres undefined)	-13.8%	-0.1%	-5.3	?	2.3%	-75.3*
Cc1c(C(=O)NCCSCc2c(F)cccc2Cl)cnn1-c1ccc(Cl)cc1	0.0%	12.6%	1.1	10µM*	17.3%	-18.1
CC(C)CC(C(=O)NCCc1ccccc1)N1Cc2ccccc2C1=O (centres undefined)	1.9%	4.2%	/	?	/	/
CCOC(=O)C1(Cc2cccc(OC)c2)CCN(Cc2ccc(OC)c(OC)c2)CC1	-18.2%	5.5%	18.4	?	5.4%	-70.1*
Cc1ccc(C(=O)CSc2nc(N)cc(=O)[nH]2)cc1	0.5%	5.4%	-9.8	0.0%	-8.0%	0.6
CCCCCC(=O)Nc1cc(S(=O)(=O)O)cc2cc(S(=O)(=O)O)cc(O)c12	7.5%	1.78µM*	-2.0	5.5%	-4.1%	8.2
O=C(NCC(c1ccco1)N1CCCCC1)c1ccc(COc2ccc(Cl)cc2)cc1 (centres undefined)	-26.7%	3.3%	22.2	2.82µM*	12.3%	-29.0
O=C(CSc1nc2c(oc3ccccc32)c(=O)n1-c1ccccc1)Nc1ccc(F)c(Cl)c1	-3.4%	2.4%	/	-13.8%	/	/
O=C(Nc1ccc(Cl)cc1)C1C2CCCCC21 (centres undefined)	0.6%	4.2%	10.2	-10.7%	-3.8%	-5.2
C1=C(CCNc2ncnc3c2[nH]c2ccccc23)CCCC1	-35.7%	12.0%	-8.1	4.47µM*	-6.5%	-10.6
CCN(CC)S(=O)(=O)c1cc(NC(=O)C2CCN(c3ncnc4sc(C)c(C)c34)CC2)ccc1Cl	-4.2%	0.2%	1.4	2.51µM*	-22.8%	-7.0
NC(=O)NNc1ccccc1	/	5.6%	/	/	2.6%	/
CCOC(=O)C1=C[C@@H](c2ccccc2)N(S(=O)(=O)c2ccc(C)cc2)[C@H]1c1cccc(Cl)c1	20.1%	18.9%	/	?	7.0%	/
O=[N+]([O-])c1ccc(N/N=C2/CCCCC2c2ccccn2)cc1 (centres undefined)	-2.5%	0.0%	0.4	1.26µM*	7.3%	-0.4
CCCCN(C(=O)Cc1ccc2c(c1)OCCO2)c1c(N)n(CCC)c(=O)[nH]c1=O	-1.4%	8.1%	-4.2	4.1%	-4.4%	-9.8
